# MCF10A rereplic: induces DNA re-replication in MCF 10a normal breast cells | MCF 10A DNA re-replication, Hoechst nuclear intensity, 48 h | Potency, µM (titrated, usually from 46.1 µM), most hits filed as activators | hit rate 2.9% among 350,000 | AID 624296; also: nearly all actives have a fitted effect of over 50% in size
# KB-3-1 tox: kills parental KB-3-1 adenocarcinoma cells; KB-3-1 viability, CellTiter-Glo ATP luminescence, 72 h; Potency, µM (series often up to 46.1 µM), usual class: cytotoxic; hit rate 1.4% among 400,000; AID 1347075; also: nearly all actives have a fitted effect of over 60% in size
#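 Screening of KB-3-1 cells (DMEM, 10% FBS, phenol-red free) ran from lowest to highest compound concentration; after 72 h at 37 °C viability was read luminescently and curves fitted.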
# HT1080 IDH1KD tx: HT-1080 IDH1 knockdown cell toxicity (counter line). HT-1080 IDH1 knockdown viability, ATP luminescence, 48 h. Potency, µM (series often up to 46.1 µM), hits mostly cytotoxic. hit rate 2% among 360,000. AID 686971
#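 Cytotoxicity counter-line: IDH1KD HT-1080, 48 h, CellTiter-Glo. Curves classed by r2, magnitude and activity.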
# KB-V1 cytotox: KB-V1 MDR subline cytotoxicity; KB-V1 MDR cells viability, CellTiter-Glo, 72 h; Potency, µM (titrated, usually from 46.1 µM), actives largely listed as cytotoxic; hit rate 3.4% among 400,000; AID 1347076; also: nearly all actives have a fitted effect of over 60% in size
#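 KB-V1 MDR subline cells in DMEM (phenol-red free, 10% FBS) exposed to compounds in qHTS concentration series for 72 h at 37 degrees C. Viability read by CellTiter-Glo luminescence; concentration-effect curves fitted after normalization and correction.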
# SW480 rereplic: induces DNA re-replication in SW480 colon adenocarcinoma cells; SW480 DNA re-replication, Hoechst DNA content imaging, 48 h; Potency, µM (top dose mostly 46.1 µM), actives largely listed as activators; hit rate 1.8% among 340,000; AID 624297; also: nearly all actives have a fitted effect of over 55% in size
#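 Per well, 250 cells were exposed to pinned compound for 48 hr. Nuclear DNA was visualised with Hoechst (40 min, 37 C) and total object intensity recorded by fluorescence scanning.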
# HT1080-NT tox: kills 2HG-producing HT-1080-NT fibrosarcoma cells; HT-1080-NT fibrosarcoma viability, CellTiter-Glo ATP luminescence, 48 h; Potency, µM (highest dose often 46.1 µM), hits mostly cytotoxic; hit rate 1.6% among 360,000;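 also: NT is the 2HG producing partner of a matched IDH1 knockdown line; nearly all actives have a fitted effect of over 55% in size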
#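 A 48-hour cytotoxicity screen used HT-1080-NT cells plated 2 hours before compound delivery. ATP-based CellTiter-Glo luminescence measured viability, normalized to DMSO and no-cell controls.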
# A number is an active result; n = inactive; u = inconclusive; x = not tested or not shown; [ ] = dose if it differs, or a comment. Compounds with a hit are over-represented: about 8% of the library has one in this group of screens. Calls follow the shape of the dose curve; as a rule, active = well fitted curve in the direction sought with a large enough effect; inconclusive = small, poorly fitted or top-dose-only effect, or another doubt; inactive = no such curve, though single readings can be large; an effect the other way counts as inactive or inconclusive.
SMILES,MCF10A rereplic,KB-3-1 tox,HT1080 IDH1KD tx,KB-V1 cytotox,SW480 rereplic,HT1080-NT tox
COC(=O)c1ccc(C(=O)NC(=S)Nc2nc3c(s2)CC(C)CC3)cc1 (configuration not stated),n,16µM,n,u,n,n
O=C1c2cccc3cccc(c23)C(=O)N1Cc1cccnc1,n,n,n,n,n,n
CCOc1ccc(NC(=O)CN(C)C(=O)c2ccc(C)c(S(=O)(=O)N3CCCCC3)c2)cc1OCC,n,n,n,n,n,n
CCOC(=O)c1ccc(NC(=O)COc2ccc(CNC3CCCCC3)cc2OC)cc1,u,n,16µM,u,u,23µM
CC(C)(C)c1nc(SCC(=O)Nc2nc3c(s2)CCCC3)c2ccccc2n1,n,n,1.41µM,u,n,u
CCOC(=O)C1CCCN(C(=O)Cn2cnc3sc(C)c(S(=O)(=O)N4CCOCC4)c3c2=O)C1 (configuration not stated),n,n,n,n,n,n
COc1ccc(N2C(=O)CC(Sc3nnnn3-c3ccc(F)cc3)C2=O)cc1 (configuration not stated),u,n,4.11µM,n,10.3µM,16.4µM
O=C(CN(Cc1ccccc1Cl)C(=O)c1ccc(CN2CCOCC2)o1)NCc1ccccc1,n,n,n,12µM,n,n
CCc1ccc(N=C2NC(=O)/C(=C/c3ccc(OCC(=O)O)c(OC)c3)S2)cc1,n,n,n,n,n,n
CCC(CC)C(=O)N(C)c1c(C)nc2c(OCC=C(C)C)cccn12,x,n,15µM,n,x,u
O=c1cc(N2CCCCC2)c(-c2ccccc2)nn1Cc1cccc(Cl)c1,21µM,n,n,n,n,n
Cc1nn(-c2ccccn2)c2c1-c1nc(N3CCOCC3)ncc1CC2,n,u,n,18.4µM,n,n
Cc1cc(Cl)c(S(=O)(=O)Nc2cc(S(=O)(=O)N3CCOCC3)ccc2F)cc1OCC(N)=O,0.651µM,n,n,n,n,n
COc1ccc(/C=N/NC(=O)c2ccncc2)cc1CN1CCN(c2ccc(F)cc2)CC1,n,n,n,n,n,n
COc1ccc2c(c1)sc(N)[n+]2Cc1cc(C)cc2cccnc12,4.6µM,4.6µM,5.2µM,4.6µM,8.2µM,u
CN1C(=O)C(CC(=O)Nc2ccccc2F)N(NC(=O)c2ccc(Br)cc2)C1=S (configuration not stated),n,n,n,n,n,n
O=C(NC(=S)Nc1nc2c(s1)CCCC2)c1ccc(C(=O)c2ccccc2)cc1,n,23µM,n,4.1µM,n,n
CN(Cc1ccccc1)C(=O)C1CCC(CNS(=O)(=O)c2cccc3cccnc23)CC1 (configuration not stated),n,n,n,9.2µM,u,n
CCN1CCN(C(=S)NC(=O)c2cc(OC)c(OC)c(OC)c2)CC1,n,n,n,n,n,n
COc1cc2c(cc1NS(=O)(=O)N1CCCCC1)oc1ccccc12,10µM,n,u,n,u,u
O=C(Cc1noc2ccccc12)Nc1ccc2ccccc2c1,n[0.0737 µM],u,n,n,n,n
COc1cccc(N2CC(C(=O)Nc3nnc(SCCC4OCCO4)s3)CC2=O)c1 (configuration not stated),n,n,n,n,n,n
Cc1nn(CC2CC2)c(=O)n1-c1cccc(Cl)c1,n,n,n,n,n,n
CCN(CC)C(=O)c1cccc(-c2csc(C(C)(O)c3cccc(OC)c3)n2)c1 (configuration not stated),x,n,u,n,x,n
CC(C)CNC(=O)c1c(F)c(F)c(F)c(F)c1F,n,n,n,n,n,n
SMILES,MCF10A rereplic,KB-3-1 tox,HT1080 IDH1KD tx,KB-V1 cytotox,SW480 rereplic,HT1080-NT tox
CCOC(=O)c1cc(-c2ccccc2)sc1NC(=O)C(C)Sc1nnc(N)s1 (configuration not stated),u,u,n,2.1µM,u,n
COc1cc([C@H]2c3cc4c(cc3[C@@H](O[C@H]3O[C@H]5CO[C@@H](C)O[C@H]5[C@@H](O)[C@@H]3O)[C@@H]3COC(=O)[C@H]23)OCO4)cc(OC)c1O,u,x,x,x,1.5µM,x
CCc1ccccc1NC(=O)c1c(NC(=O)c2ccccc2)sc2c1CCCC2,x,u,x,n,x,x
CC1CCc2c(sc3ncnc(N4CCOCC4)c23)C1 (configuration not stated),n,n,u,15µM,n,u
O=C(CN1c2cccc3cccc(c23)S1(=O)=O)Nc1cccc(S(=O)(=O)N2CCOCC2)c1,n,n,n,18µM,n,n
Cc1ccc(-c2cc(C(=O)NCCCN3CCOCC3)c3ccc(Cl)c(C)c3n2)cc1,u,n,n,n,21µM,n
C=CCn1c(SCc2ccccc2Cl)nnc1-c1sc2nc(C)cc(C)c2c1N,10.3µM,n,n,n,18.4µM,u
CC(=O)N/C(=C\c1ccccc1)C(=O)NCC(=O)O,n,n,n,n,n,n
COc1ccc(CNc2ncnc3cc(OC)c(OC)cc23)cc1OC,n,n,n,u,n,n
C/C(=N\NC(=O)CSCc1ccc([N+](=O)[O-])cc1)c1cccc(Br)c1,n,n,n,n,n,n
CCC(C)[C@H](NC(=O)N1CCCCCC1)C(=O)O (some centres not stated),n,n,n,n,n,n
O=[N+]([O-])c1cccc(S(=O)(=O)N/N=C\c2ccc3c(c2)OCO3)c1,n,n,n,u,n,n
CC(C)(C)c1ccc(OCC(=O)Nc2ccc(C(=O)Nc3ccccc3C(=O)O)cc2)cc1,18.4µM,n,n,u,n,n
Cc1cccc(OCC(=O)Nc2nnc(S(=O)(=O)N3CCCCC3)s2)c1,n,n,n,n,n,n
COc1ccccc1N(CC(=O)NCCSCc1cccc(Cl)c1)S(C)(=O)=O,n,n,n,n,n,n
CCOc1ccccc1C(=O)NC(C(=O)N(C)Cc1ccc2c(c1)OCO2)C(C)C (configuration not stated),n,n,n,u,n,n
CCN(CC)S(=O)(=O)c1cccc(C(=O)N/N=C/c2ccc([N+](=O)[O-])o2)c1,u,n,18.4µM,u,20.6µM,u
O=S(=O)(c1ccc(NC(=S)NCCC(c2ccccc2)c2ccccc2)cc1)N1CCOCC1,5.2µM,u,u,u,u,n
CCCCN(CC(O)COc1cccc(C)c1)CC(O)COc1cccc(C)c1 (configuration not stated),u,u,18µM,u,u,21µM
CCOC(=O)Cn1c(=O)n(C2CCCCC2)c2nc(-c3ccc(OC)cc3)nc(C(N)=O)c21,x,u,x,n,x,x
COc1ccc(-c2nc(N3CCCCCC3)sc2C(=O)c2ccccc2)cc1,14.6µM,n,n,n,n,n
CCc1nc2ccc(C(=O)Nc3cc(-c4ccccc4)ccc3OC)cn2c1N(CC)CCN(C)C,x,u,13µM,u,x,18.4µM
O=C1CN(C(=O)c2ccccc2F)C(c2ccccc2)c2cc(F)ccc2N1 (configuration not stated),n,n,n,n,n,n
Cc1ccccc1S(=O)(=O)Nc1nc2ccccc2nc1N1CCc2ccccc2C1,n,n,n,20.6µM,u,n
COC(=O)C1(C)CN(S(=O)(=O)c2ccc(C)cc2)c2cc(OC)ccc2C1=O (configuration not stated),n,u,n,u,u,n
